# Results: PubChem BioAssay (NCI)
# About 83,000 compounds went through this panel and 20% of them were active in at least one assay; those are over-represented in the sample as a whole.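 Note: values are percent growth. 100 is the growth of untreated cells, values between 100 and 0 indicate rising inhibition; between -100 and 0 indicates cell death.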 Unmarked numbers belong to inactive results. Active and inactive are the calls of the source. The calls were made as follows: active = growth percent below 10; inactive = the rest.
# What was measured:
# Test in all cases: NCI-60 one-dose screen, 48 h (100 = growth as untreated, 0 = no growth, -100 = all killed)
# Conditions in all cases: 10 µM unless noted
# T-47D breast = test system: T-47D breast
# BT-549 breast = test system: BT-549 breast
# MDA-MB-435 melanoma = test system: MDA-MB-435 melanoma
# SW-620 colon = test system: SW-620 colon
# MCF7 breast = test system: MCF7 breast
# HCT-116 colon = test system: HCT-116 colon
# HCC-2998 colon = test system: HCC-2998 colon
# KM12 colon = test system: KM12 colon
# MDA-MB-468 breast = test system: MDA-MB-468 breast
Compound,growth (T-47D breast),growth (BT-549 breast),growth (MDA-MB-435 melanoma),growth (SW-620 colon),growth (MCF7 breast),growth (HCT-116 colon),growth (HCC-2998 colon),growth (KM12 colon),growth (MDA-MB-468 breast)
O=C(Cn1c(/C=C/c2ccc([N+](=O)[O-])cc2)nc2ccccc2c1=O)Nc1ccccc1,79.9%,63.1%,91%,83.6%,78.5%,61.2%,79.8%,77.3%,45.4%
CC(C)C[C@H](NC(=O)[C@@H]1CCCCCCCCCCC(=O)N[C@@H](CC(=O)N2CCC[C@@H]2C2CCCC2)C(=O)N1)B(O)O,-20% (active),-79.2% (active),-57.3% (active),4.22% (active),-28.2% (active),-80% (active),-100% (active),-35.7% (active),-70.6% (active)
COc1cc(C2CC(c3ccc(F)cc3)=Nc3c(N)nc(N)nc3N2)ccc1Oc1nc(Nc2ccc(F)cc2)nc(N(C)C)n1 (centres undefined),65.7%,51.3%,47%,31.8%,7.4% (active),6.9% (active),29.1%,44.9%,-17.8% (active)
COc1ccc(/C=C/C(=O)c2ccc(OC)c(S(N)(=O)=O)c2)c(C(F)(F)F)c1,29.3%,-78.9% (active),63.6%,7.45% (active),8.35% (active),-44.3% (active),-95.4% (active),6.97% (active),7.25% (active)
O=C1Nc2ccccc2/C1=C\c1ccc(OCC(=O)c2ccc(Br)cc2)cc1,46.9%,56.6%,70.5%,78.1%,27.4%,55.4%,85.1%,77.3%,52.4%
CC(C)(C)c1cc(-c2cc(-c3ccccc3)[nH]c(=O)c2C#N)cc(C(C)(C)C)c1,36.4%,-3.78% (active),56.9%,66.1%,71.8%,-35% (active),59.8%,81.3%,37.8%
CS(=O)(=O)Nc1cc(-c2ccc3ncnc(N4CCc5cc(F)c(Cl)cc54)c3c2)cnc1Cl,-9.78% (active),-25.2% (active),3.42% (active),32.7%,8.15% (active),23.6%,16.5%,14.2%,-60.2% (active)
O=C(NN1C(=O)/C(=C/C=C/c2ccc([N+](=O)[O-])o2)SC1=S)c1ccc(O)cc1,-53.4% (active),-94% (active),-91% (active),-69.1% (active),-54.4% (active),-85.1% (active),-92.6% (active),-95.2% (active),-77.3% (active)
CCCCNc1ccc2c3c(cccc13)C(=O)N(c1cccc(-c3nn(-c4ccccc4)cc3-c3nc4ccccc4s3)c1)C2=O,101%,117%,106%,105%,109%,98.9%,119%,108%,97.7%
COc1ccc2[nH]c(O)c(N=Nc3nc(-c4ccc(C#N)cc4)cs3)c2c1,54.7%,63.2%,67.3%,63.3%,69.8%,31.8%,90.8%,78.4%,77.5%
N/C(=N\c1nc2ccc([N+](=O)[O-])cc2s1)NC(=O)Nc1ccccc1Cl,26.2%,25.9%,5.83% (active),21.4%,36.5%,-2.76% (active),86.6%,38.6%,0% (active)
N#CCc1nnc(NC(=O)c2ccc(-n3c(=O)[nH]c4ccccc4c3=O)cc2)s1,100%,109%,106%,104%,90.6%,103%,108%,121%,121%
COc1ccc(-c2nc3ccc(-c4nnc(SCc5ccccc5)o4)cc3[nH]2)cc1,-41.9% (active),-54% (active),-29.5% (active),7.51% (active),-20.2% (active),-60.5% (active),25.4%,16.5%,-23.8% (active)
CS(=O)(=O)Nc1cncc(-c2ccc3ncnc(NCc4ccccc4)c3c2)c1,3.96% (active),2.92% (active),55.1%,38.9%,9.82% (active),19.1%,45.9%,65.5%,-34% (active)
N#C/C(=C/c1ccc([N+](=O)[O-])cc1)c1nnc(NC(=O)c2ccc(-n3c(=O)[nH]c4ccccc4c3=O)cc2)s1,85.8%,107%,105%,100%,84.9%,94.8%,108%,90.8%,98.5%
CC(Nc1ncnc2ccc(-c3ccc4oc(N)nc4c3)cc12)c1ccccc1 (centres undefined),-74.3% (active),-21.6% (active),13%,-66.6% (active),-73.1% (active),-64.7% (active),41.5%,23.6%,-78.4% (active)
COC(=O)c1cc(C(C)=O)n2c3ccccc3c3ccccc3c12,54.6%,38.5%,93%,89.3%,59.6%,50.3%,91.4%,86%,65.8%
N#CC1=C(c2ccco2)Nc2c(c(-c3ccccc3)nn2-c2ccccc2)C12C(=O)Nc1ccc(Cl)cc12 (centres undefined),26.6%,15.4%,53.7%,15.9%,21.3%,-73.1% (active),64.8%,52.1%,42.3%
CCOc1ccc(-c2cc(-c3cc(C(C)C)c(O)cc3C)nn2-c2ccc(S(N)(=O)=O)cc2)cc1,18.4%,3.59% (active),-43.6% (active),33.3%,12%,24%,4.6% (active),7.96% (active),-16.5% (active)
C/C(=N\Nc1ccc(S(N)(=O)=O)cc1)c1cnn(-c2cc(=O)[nH]c3ccc(Br)cc23)c1C,17.5%,37.7%,4.39% (active),75.7%,23.1%,58.5%,73.4%,53.7%,-10.8% (active)
COC(=O)c1cc(C(=O)C(F)(F)F)n2c3ccccc3c3ccccc3c12,64.4%,85.9%,96.2%,83.9%,80.8%,48%,108%,100%,60.8%
CC1=C(C)C(=O)C(N2CCSCC2)=CC1=O,105%,91%,112%,97.3%,99.6%,93%,109%,105%,60.4%
Cc1cc(=O)oc2cc(OCC(O)CNN3C(=O)c4cccc5c(N6CCN(C)CC6)ccc(c45)C3=O)ccc12 (centres undefined),109%,113%,56.9%,84.3%,88.6%,93.5%,101%,90.8%,108%
O=CNc1cccc(-n2cnc3cc(-c4ccc(O)cc4)ccc32)c1,37.5%,52.6%,24.1%,46.3%,35%,14.1%,43.5%,26.4%,19.5%
COc1cc(CNC(=O)C[C@H](C)CCC=C(C)C)ccc1OCc1cn(-c2ccc(Cl)cc2Cl)nn1,60.2%,83.7%,98.2%,89.3%,67.5%,53.1%,92.5%,93.1%,50.4%
COc1ccc2c(c1)C(Sc1ccc(F)cc1)c1c(nc(N)c(C#N)c1N)O2 (centres undefined),79%,62.1%,91%,84.7%,67.5%,79.9%,114%,85%,99.6%
